Inconclusive results are not listed. Activity calls are given as the source filed them. Unless noted, calls come from the whole dose curve. Peptide text beside a SMILES is read from it.
What was measured:
[1] = qHTS for Inhibitors of the Functional Ribonucleoprotein Complex (vRNP) of Lassa (LASV) Arenavirus: LASV Primary Screen - GLuc reporter signal (AID 1347082; calls by dose curve; tested in HEK293 reporter line; note: nearly all actives have a fitted effect of over 60% in size); settings: LASV minigenome vRNP, Gaussia luciferase reporter; series mostly up to 57.5 µM
[2] = qHTS for Inhibitors of the Functional Ribonucleoprotein Complex (vRNP) of Lassa (LASV) Arenavirus: Viability assay - alamar blue signal for LASV Primary Screen (AID 1347083; calls by dose curve; tested in HEK293 reporter line; note: nearly all actives have a fitted effect of over 80% in size); settings: cell viability, alamar blue fluorescence (LASV minigenome counter-screen); series mostly up to 57.5 µM
[3] = qHTS for Inhibitors of the Functional Ribonucleoprotein Complex (vRNP) of Lymphocytic Choriomeningitis Arenaviruses (LCMV): Viability assay - alamar blue signal for LCMV Primary Screen (AID 1347085; calls by dose curve; tested in HEK293 reporter line; note: nearly all actives have a fitted effect of over 80% in size); settings: alamar blue viability counter-screen, LCMV vRNP screen cells; series mostly up to 57.5 µM
[4] = target: Nucleoprotein (Lymphocytic choriomeningitis virus (strain Armstrong)) (UniProt P09992); assay: qHTS for Inhibitors of the Functional Ribonucleoprotein Complex (vRNP) of Lymphocytic Choriomeningitis Arenaviruses (LCMV): LCMV Primary Screen - GLuc reporter signal (AID 1347086); settings: LCMV minigenome vRNP cell assay, Gaussia luciferase reporter; series mostly up to 57.5 µM; note: nearly all actives have a fitted effect of over 70% in size

Measured: Potency

Nucleoprotein (Lymphocytic choriomeningitis virus (strain Armstrong)), sequence (P09992 whole entry, looked up): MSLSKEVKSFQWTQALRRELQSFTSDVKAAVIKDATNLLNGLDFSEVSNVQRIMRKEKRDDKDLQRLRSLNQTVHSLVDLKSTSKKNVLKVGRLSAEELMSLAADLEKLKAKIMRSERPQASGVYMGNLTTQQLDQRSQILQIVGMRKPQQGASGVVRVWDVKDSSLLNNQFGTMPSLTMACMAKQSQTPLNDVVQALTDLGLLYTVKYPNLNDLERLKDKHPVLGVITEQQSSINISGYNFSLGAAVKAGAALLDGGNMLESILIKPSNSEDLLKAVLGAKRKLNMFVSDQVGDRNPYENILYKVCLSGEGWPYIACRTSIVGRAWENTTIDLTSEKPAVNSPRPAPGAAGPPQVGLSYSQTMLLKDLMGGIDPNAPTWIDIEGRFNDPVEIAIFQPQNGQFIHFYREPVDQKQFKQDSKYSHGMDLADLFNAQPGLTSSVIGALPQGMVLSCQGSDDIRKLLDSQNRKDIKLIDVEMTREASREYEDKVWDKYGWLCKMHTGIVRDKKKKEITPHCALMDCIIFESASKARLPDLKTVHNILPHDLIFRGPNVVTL

C[C@]12CC[C@H]3[C@@H](CCC4=CC(=O)CC[C@@]43C)[C@@H]1CC[C@@H]2C(=O)CO
inactive: [1] | [2] | [3] | [4]

O=C1Nc2cc(Cl)ccc2Oc2ccccc21
inactive: [1] | [2] | [3] | [4]

c1ccc(CCNc2nc(-c3ccccc3)cs2)cc1
inactive: [1] | [2] | [3] | [4]

O=C1Cc2cc(Cl)ccc2N1
inactive: [1] | [2] | [3] | [4]

CCOC(=O)c1cccc(N)c1
inactive: [1] | [2] | [3] | [4]

CCCCc1cc2ccccc2c(OCCN(C)C)n1
inactive: [1] | [2] | [3] | [4]

CN(C(=O)CN(CCO)CC(=O)N(C)C(C)(C)Cc1ccccc1)C(C)(C)Cc1ccccc1
inactive: [1] | [2] | [3] | [4]

CC1(c2ccccc2)OC(C(=O)O)=CC1=O (stereo not given)
inactive: [1] | [2] | [3] | [4]

C[C@@H]1CCN(C(=O)[C@H](CCCN=C(N)N)NS(=O)(=O)c2cccc3c2NC[C@H](C)C3)[C@@H](C(=O)O)C1
inactive: [1] | [2] | [3] | [4]

NC(=O)CC[C@@H](N)C(=O)O
inactive: [1] | [2] | [3] | [4]

CN1C(=O)CC(c2ccccc2)C1=O (stereo not given)
inactive: [1] | [2] | [3] | [4]

COc1cc(C(=O)OCCCN2CCCN(CCCOC(=O)c3cc(OC)c(OC)c(OC)c3)CC2)cc(OC)c1OC
inactive: [1] | [2] | [3] | [4]

CCOC(=O)OC(C)OC(=O)[C@@H]1N2C(=O)[C@@H](NC(=O)[C@H](N)c3ccccc3)[C@H]2SC1(C)C (stereo not given in full)
inactive: [1] | [2] | [3] | [4]

CC[C@H](c1ccc(O)cc1)[C@@H](CC)c1ccc(O)cc1
inactive: [1] | [2] | [3] | [4]

OC(CCN1CCCCC1)(c1ccccc1)c1ccccc1
inactive: [1] | [2] | [3] | [4]

COc1ccccc1N1CCN(CCCNc2cc(=O)n(C)c(=O)n2C)CC1
inactive: [1] | [2] | [3] | [4]

Cc1cccc(CN2CCN(C(c3ccccc3)c3ccc(Cl)cc3)CC2)c1 (stereo not given)
inactive: [1] | [2] | [3] | [4]

C=C(C)C(=O)OCC(O)CO (stereo not given)
inactive: [1] | [2] | [3] | [4]

CC(C)C(=O)OCc1cccc(OC(=O)[C@@H]2N3C(=O)[C@@H](NC(=O)Cc4ccccc4)[C@H]3SC2(C)C)c1
inactive: [1] | [2] | [3] | [4]

CO/N=C(\C(=O)O)c1csc(NC(=O)CCl)n1
inactive: [1] | [2] | [3] | [4]

Oc1cccc2[nH]ccc12
inactive: [1] | [2] | [3] | [4]

Cc1cc(O)c(C(C)C)cc1Cl
inactive: [1] | [2] | [3] | [4]

Cc1ccc(=O)n(-c2ccccc2)c1
inactive: [1] | [2] | [3] | [4]

CC[N+]1(CC)CCC(=C(c2ccccc2)c2ccccc2)C1C (stereo not given)
inactive: [1] | [2] | [3] | [4]

CCCCNc1ccc(C(=O)OCCN(C)C)cc1
inactive: [1] | [2] | [3] | [4]

Nc1ccc(S(=O)(=O)Nc2cnc3ccccc3n2)cc1
inactive: [1] | [2] | [3] | [4]

CC(=O)Nc1cccc(O)c1
inactive: [1] | [2] | [3] | [4]

COCCc1ccc(OCC2CO2)cc1 (stereo not given)
inactive: [1] | [2] | [3] | [4]

Cc1cn([C@H]2C[C@H](F)[C@@H](CO)O2)c(=O)[nH]c1=O
inactive: [1] | [2] | [3] | [4]

CC1(C)[C@H](C(=O)O)N2C(=O)C[C@H]2S1(=O)=O
inactive: [1] | [2] | [3] | [4]

CCCC(=O)OC[C@@H](OC(=O)CCC)[C@@H](OC(=O)CCC)[C@H](Cn1c2nc(=O)[nH]c(=O)c-2nc2cc(C)c(C)cc21)OC(=O)CCC
inactive: [1] | [2] | [3] | [4]

CCN(CC)CCOC(=O)C(c1ccccc1)c1ccccc1
inactive: [1] | [2] | [3] | [4]

O=S(=O)(c1cccc2cnccc12)N1CCCNCC1
inactive: [1] | [2] | [3] | [4]

CC(=O)Oc1c(C)c(C)c2c(c1C)CC[C@@](C)(CCC[C@H](C)CCC[C@H](C)CCCC(C)C)O2
inactive: [1] | [2] | [3] | [4]

O=C(O)c1cccnc1Nc1cccc(C(F)(F)F)c1
inactive: [1] | [2] | [3] | [4]

CC1CCCCN1CCCOC(=O)c1ccc(OC2CCCCC2)cc1 (stereo not given)
inactive: [1] | [2] | [3] | [4]

Cc1cc(N)c2cc(NC(=O)Nc3ccc4nc(C)cc(N)c4c3)ccc2n1
inactive: [1] | [2] | [3] | [4]

COc1cc(C(=O)NCCCCCC(=O)O)cc(OC)c1OC
inactive: [1] | [2] | [3] | [4]

c1ccc(CNCCNCc2ccccc2)cc1
inactive: [1] | [2] | [3] | [4]

CCOc1ccc(C(=O)OCCN(CC)CC)cc1
inactive: [1] | [2] | [3] | [4]

C=C1C[C@H]2[C@@H]3C=C(C)C4=CC(=O)CC[C@]4(C)[C@H]3CC[C@]2(C)[C@@]1(OC(C)=O)C(C)=O
inactive: [1] | [2] | [3] | [4]

Cc1cc(C(C)(C)C)c(O)c(C)c1CC1=NCCN1
inactive: [1] | [2] | [3] | [4]

C[C@H](N)[C@H](O)c1cccc(O)c1
inactive: [1] | [2] | [3] | [4]

C=CCOc1cc(Cl)ccc1C(=O)NCCN(CC)CC
inactive: [1] | [2] | [3] | [4]

C[C@@H]1C[C@H]2[C@@H]3CCC4=CC(=O)C=C[C@]4(C)[C@@]3(F)[C@@H](O)C[C@]2(C)[C@@]1(O)C(=O)COC(=O)c1ccncc1
inactive: [1] | [2] | [3] | [4]

O=C(CCC1CCN(Cc2ccccc2)CC1)c1ccc2c(c1)NCCCC2
inactive: [1] | [2] | [3] | [4]

Cc1cccc(C)c1NC(=O)CN1CCCC1
inactive: [1] | [2] | [3] | [4]

CC(=O)N[C@@H](CO)C(=O)N[C@@H](CC(=O)O)C(=O)N[C@@H](CCCCN)C(=O)N1CCC[C@H]1C(=O)O (Ac-SDKP-OH)
inactive: [1] | [2] | [3] | [4]

CN(C)CCC(c1ccccc1)c1ccccn1 (stereo not given)
inactive: [1] | [2] | [3] | [4]

CN(C)[C@@H](CCOc1cccc2ccccc12)c1ccccc1
inactive: [1] | [2] | [3] | [4]

CCC1(c2cnc[nH]2)Cc2ccccc2C1
inactive: [1] | [2] | [3] | [4]

Cc1c(Cn2ccnc2)c2ccccc2n1CCC(=O)O
inactive: [1] | [2] | [3] | [4]

CC(COc1ccccc1)NC(C)C(O)c1ccc(O)cc1 (stereo not given)
inactive: [1] | [2] | [3] | [4]

CN(C)CCCOC1(Cc2ccccc2)CCCCCC1
inactive: [1] | [2] | [3] | [4]

COc1cc(NS(=O)(=O)c2ccc(N)cc2)ncn1
inactive: [1] | [2] | [3] | [4]

COc1cc(NS(=O)(=O)c2ccc(N)cc2)nc(OC)n1
inactive: [1] | [2] | [3] | [4]

CC1=CC(=O)c2ccccc2C1=O
inactive: [1] | [2] | [3] | [4]

COc1ccc2c(c1)C(=O)N(CCc1ccc(S(=O)(=O)NC(=O)NC3CCCCC3)cc1)C(=O)C2(C)C
inactive: [1] | [2] | [3] | [4]

O=C(O)C1CCC1
inactive: [1] | [2] | [3] | [4]
